In the library only some 1.1% were active in any assay of this set; here they are far more common.
Chronic BCR inh – chronic active BCR signaling inhibition | ABC-DLBCL IkBa-CBG/CBR reporter, luminescence ratio, 4 h | Potency, µM (doses to about 46.1 µM), actives largely listed as inhibitors | 0.05% of 340,000 active | AID 493014; active = well fitted inhibition curve with a large enough effect in the signal ratio, with a control signal flat, not every such curve was filed as active; inconclusive = small, poorly fitted or top-dose-only effect, or effect the other way, or a change in a side signal; the % refers to the signal ratio
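Concentration-response series (up to 46 uM) were applied to TMD8 dual-reporter cells for 4 h at 37C with doxycycline. Green/red ratio, after filter-overlap correction, defined %Activity; red signal alone was normalised to basal cells and zero luminescence.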
12-LOX inh – inhibitors of human 12S-lipoxygenase ALOX12 | P18054 | purified 12hLO, xylenol orange hydroperoxide absorbance | Potency, µM (doses to about 108 µM), most hits filed as inhibitors | 1.1% of 580,000 active | AID 1671190
Target sequence (P18054 whole entry, looked up): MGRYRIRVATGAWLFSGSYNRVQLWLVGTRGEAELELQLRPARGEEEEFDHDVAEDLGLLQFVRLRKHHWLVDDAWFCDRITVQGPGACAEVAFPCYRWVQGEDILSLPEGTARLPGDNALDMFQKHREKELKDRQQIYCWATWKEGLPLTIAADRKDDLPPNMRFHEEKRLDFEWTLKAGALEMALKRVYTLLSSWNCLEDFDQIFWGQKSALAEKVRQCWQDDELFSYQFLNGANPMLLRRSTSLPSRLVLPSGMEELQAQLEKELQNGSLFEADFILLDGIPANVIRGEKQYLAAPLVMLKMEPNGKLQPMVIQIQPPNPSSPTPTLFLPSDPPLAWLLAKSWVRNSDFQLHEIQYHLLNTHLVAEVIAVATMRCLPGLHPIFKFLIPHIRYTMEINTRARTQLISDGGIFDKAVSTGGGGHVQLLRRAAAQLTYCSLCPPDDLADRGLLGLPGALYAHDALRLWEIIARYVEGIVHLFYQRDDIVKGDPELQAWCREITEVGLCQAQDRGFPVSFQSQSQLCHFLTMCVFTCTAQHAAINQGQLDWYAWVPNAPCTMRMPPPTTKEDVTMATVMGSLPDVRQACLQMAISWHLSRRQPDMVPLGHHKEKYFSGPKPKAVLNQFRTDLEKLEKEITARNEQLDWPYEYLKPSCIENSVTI
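Purified human 12hLO at 150 nM in 25 mM Hepes, 0.01% Triton X-100, pH 7.0, preincubated 15 min at room temperature with compound. Reaction started with 40 uM arachidonic acid, 30 min at room temperature. Hydroperoxide measured by Fe-xylenol orange, 573/405 nm absorbance ratio.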
GRP78 ERSR act – induces the endoplasmic reticulum stress response in human glioma cells; U87-MG GRP78 promoter luciferase reporter, 16 h; Potency, µM, hits mostly activators; 0.02% of 420,000 active; AID 602332; also: series mostly up to about 76 µM; nearly all actives have a fitted effect of over 35% in size
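Stably transfected U87-MG human glioma cells carrying a GRP78-based luminescent sensor were seeded at 1000 cells/well, pin-dosed with compounds and incubated 16 h. Luciferase reagent was then added, and end-point luminescence was read after 10 min at room temperature.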
Apoferritin bind – candidate novel general anesthetic via apoferritin binding | P02791 | apoferritin/1-aminoanthracene competitive binding, fluorescence | Potency, µM (highest dose often 77.5 µM), hits mostly inhibitors | 0.074% of 350,000 active | AID 485281; also: nearly all actives have a fitted effect of over 20% in size
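Read-out: endpoint 1-AMA fluorescence, excitation 380 nm and emission 535 nm, after compounds sit 10 min at room temperature with 10 uM horse-spleen apoferritin in 50% saturated 1-AMA/PBS. Values come from four-parameter Hill fits.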
A number is an active result; n = inactive; u = inconclusive; x = not tested or not shown; ! = not confirmed by another sample; [ ] = remark or other dose. Unless noted, calls follow the shape of the dose curve; as a rule, active = well fitted curve in the direction sought with a large enough effect; inconclusive = small, poorly fitted or top-dose-only effect, or another doubt; inactive = no such curve, though single readings can be large; an effect the other way counts as inactive or inconclusive.

SMILES	Chronic BCR inh	12-LOX inh	GRP78 ERSR act	Apoferritin bind
O=C1CCc2cc(-c3csc(NC4CC4)n3)ccc2N1	x	35µM	x	x
Cc1ccc(S(=O)(=O)Oc2ccc3c(C(F)(F)F)cc(=O)oc3c2)cc1	x	n	x	x
CCc1ccc(OCc2n[nH]c(=S)n2C(C)CCCC(C)C)cc1 (configuration not stated)	u	35µM	n	n
O=S(=O)(c1ccccc1)N1CCN(CCOc2ccc(F)cc2)CC1	x	n	n	x
Cc1nn(CCC#N)c(C)c1[C@@H]1C=C[C@@H](NCc2ccc(C(C)C)cc2)C1	x	n	x	x
CC(=O)OCC1=C(C(=O)O)N2C(=O)C(NC(=O)c3ccc(COc4c(C)cccc4Cl)o3)C2SC1 (configuration not stated)	n	u	n	n
COc1cccc(CNC(=O)c2cccc(S(=O)(=O)N3CCN(C)CC3)c2)c1	n	40µM	n	n
Cc1ccc(-c2cc(C(=O)Nc3cccnc3)c3ccccc3n2)o1	n	10µM	n	n
Cc1cccc(C)c1NC(=O)CN(C)S(=O)(=O)c1c(C)noc1C	x	n	x	x
COc1ccc(NC(=O)c2cc(Br)c(Br)s2)cn1	u	13µM	n	n
CCCCc1oc2ccc(NS(C)(=O)=O)cc2c1C(=O)c1ccc(OCCCN(CCCC)CCCC)cc1	x	40µM!	n	x
O=c1c2ccccc2nc(COc2ccccc2)n1/N=C/c1ccc(O)c(O)c1	u	3.5µM	n	n
COc1ccccc1-c1cc(C(=O)Nc2sc3c(c2C#N)CCC(C)C3)c2ccccc2n1 (configuration not stated)	n	n	n	n
O=C(/C=C/c1ccccc1)Nc1cccc(S(=O)(=O)Nc2ccccc2F)c1	u	22µM	n	n
Cc1c(N=Cc2cc(Br)cc(Br)c2O)cccc1C(=O)O	n	50µM	n	n
S=c1[nH]nc(-c2ccccn2)n1/N=C/c1cccc2ccccc12	n	5.6µM	n	n
O=C(CCCN1C(=O)/C(=C/c2ccco2)SC1=S)Nc1ccccc1C(=O)O	u	32µM	n	n
C[C@H]1CCC/C=C/[C@@H]2C[C@H](O)C[C@H]2[C@H](O)[C@H](S(=O)c2ccc(O)cc2)CC(=O)O1 (some centres not stated)	x	40µM	n	x
O=C1CSc2sc(=S)sc2SC1	x	5.01µM	x	x
COc1cc(OC)cc(-c2cc3ncccc3cn2)c1	u	31.6µM	n	x
CCCn1c(SCc2cc(=O)oc3cc(C)c(C(C)C)cc23)n[nH]c1=O	x	n	x	x
COc1ccc(/C=C2/CCn3c2nc2cc(Cl)ccc2c3=O)cc1O	x	1.78µM	x	x
N#Cc1c(N)nc2c(c1-c1ccc(Cl)cc1Cl)CCCC2	x	n	x	x
O=C(NC(C1CC1)C1CC1)c1cccnc1	x	n	x	x
Clc1ccc(C2=Nn3c(nnc3-c3cc(-c4ccccc4)n[nH]3)SC2)cc1	5.2µM	n	n	n
SMILES	Chronic BCR inh	12-LOX inh	GRP78 ERSR act	Apoferritin bind
COC(=O)c1cc(NCc2c(F)cccc2Cl)ccc1N1CCOCC1	u	n	n	n
Cc1ccc(CN2CCC3(CC2)Cc2ccccc2CNC3=O)cc1C	x	n[6.33 µM]	x	x
COc1cccc(-c2cc(C(=O)N3CCN(C(=O)c4ccc(Br)o4)CC3)[nH]n2)c1	x	n	x	x
O=C1CSC(=S)N1/N=C/c1c(F)cccc1F	n	28µM	n	n
CC(C)CC(=O)C1=C(O)C(=O)N(Cc2ccccc2)C1c1ccccc1 (configuration not stated)	n	n	n	n
COc1cc(/C=N/NC(N)=S)ccc1OCc1ccc(C)cc1	u	45µM	n	n
Cc1cc(C)n(-c2nc3cc(Cl)ccc3nc2NCc2ccncc2)n1	x	n	x	x
N#Cc1ccc(/C=N/Nc2ccccc2Cl)cc1	x	10µM	x	x
NC(=O)CCN(C(=O)c1cccc(Cl)c1)c1ccc(F)cc1	x	n	x	x
CC(C)(C)c1cc(-c2ccccc2)c2cc([N+](=O)[O-])ccc2n1	x	n	x	x
COc1cccc(/C=N/N2C(=O)CSC2=S)c1O	n	35µM	n	n
S=c1[nH]nc(-c2ccco2)n1/N=C/C=C/c1ccco1	n	u	n	n
O=C(Cn1nc(-c2ccc(Cl)cc2)ccc1=O)NCCc1ccccc1	n	n	n	7.9µM
O=C(Nc1cc(Cl)ccc1O)c1cc(-c2ccco2)on1	u	u	u	n
CC1(OC(=O)C2CCCC2)C(=O)C=C2C=C(c3ccsc3)N(C3CC3)C=C2C1=O (configuration not stated)	n	n	n	n
Cc1nc2cc(Cl)ccc2cc1C(=O)NCc1cccnc1-n1cccn1	x	n	x	x
Cc1ccc(/C=C(\NC(=O)c2ccc(C)cc2)c2nc(=S)[nH][nH]2)cc1	n	20µM	n	u
COc1ccccc1-c1nc(Nc2ccncc2)c2ccccc2n1	x	28µM	n	x
Cc1ccc(-n2nnnc2Sc2nnnn2-c2ccccc2)cc1	x	n	x	x
Cc1ccc(-c2cc(C(=O)Nc3ccccn3)c3ccccc3n2)o1	n	6.3µM	n	n
CC(C)(C)c1ccc(-c2cc(C[C@H]3CNCC[C@H]3CC(=O)NCc3cccnc3)no2)cc1	x	28µM	x	x
Cc1ccc(NS(=O)(=O)c2cc([N+](=O)[O-])ccc2NNC(=S)Nc2cc(C)ccc2C)c(C)c1	u	25µM	n	n
Cc1ccc(OCCCc2c(C)n[nH]c2C)cc1	u	6.31µM	n	u
COC[C@@H]1CN(Cc2cccc(OC)c2OC)C[C@H]1c1ccccn1	x	n	x	x
CC(C)(C)N1CC(c2nc3ccccc3n2Cc2ccc3ccccc3c2)CC1=O (configuration not stated)	x	n	x	x
SMILES	Chronic BCR inh	12-LOX inh	GRP78 ERSR act	Apoferritin bind
O[C@H]1CN(Cc2cccs2)[C@@H](c2ccccc2)C[C@@H]1n1cc(-c2ccc(F)cc2)nn1	x	n	n	x
CCOc1ccc(NC(=O)CSc2nccc(-c3ccc(Br)cc3)n2)cc1	x	n	x	x
O=C1NCCCCCN(C(=O)CC2CCCC2)[C@@H]2C[C@@H](C(=O)N3CCc4ccccc4C3)C[C@H]12	x	n	x	x
O=C(COC(=O)Cn1cnc2ccccc2c1=O)Nc1ccc(Cl)c(C(F)(F)F)c1	n	n	n	25µM
COc1ccc(CCNC(=O)c2c([S-])n(-c3ccc(C)cc3)c3cccc[n+]23)cc1	n	35µM	n	n
CC1CCCCC1NC(=O)C1CCC1 (configuration not stated)	x	n	x	x
CC1(C)Cc2c(c(N3CCOCC3)nc3sc(C(=O)Nc4ccc(Cl)cc4)c(N)c23)CO1	u	2.8µM!	n	n
NC(=S)N/N=C\c1c2ccccc2cc2ccccc12	u	u	n	n
COc1ccc(CN(Cc2ccc(C(=O)O)cc2)C(=S)Nc2ccccc2C)cc1OC	n	n	n	n
COc1ccc(-c2nc(CSCC(=O)NCc3cccnc3)c(C)o2)cc1	x	n	x	x
Cc1cc(C)c2cc(C(=O)OCC(=O)N3CCCCC3C)[nH]c2c1 (configuration not stated)	x	n	x	x
CCOc1cc2cc(C(=O)c3ccccc3O)cnc2cc1OC	x	8.9µM	x	x

Source: PubChem BioAssay (National Center for Advancing Translational Sciences (NCATS))
